This is a sample that favours compounds with a hit; in the whole collection about 17% have one here.
TDP1 inh = qHTS Assay for Inhibitors of Tyrosyl-DNA Phosphodiesterase (TDP1); recombinant TDP1, AlphaScreen DNA substrate cleavage; Tyrosyl-DNA phosphodiesterase 1 (Homo sapiens), Q9NUW8; AID 485290, 2010; actives 0.28% (n = 350,000); Potency, µM (series often up to 130 µM), inactives show at the top dose activity change, negative = inhibition, most hits filed as inhibitors; note: % is set by controls: 0 for no effect and ±100 for the full control effect; nearly all actives have a fitted effect of over 40% in size
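Enzyme-compound mixtures sat 15 min at room temperature, followed by a 5 min reaction with 15 nM final substrate and 10 min with AlphaScreen beads. Recombinant human Tdp1 was used at 1 nM final.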
TDP1 cell noCPT = qHTS for Inhibitors of human tyrosyl-DNA phosphodiesterase 1 (TDP1): qHTS in cells in absence of CPT | Potency, µM (titrated, usually from 46.2 µM), without a hit: at the highest dose activity change, negative = growth inhibition, most hits filed as inhibitors | AID 686978, 2013 | DT40 Tdp1-/- hTDP1 cells, no CPT, ATP luminescence, 48 h | actives 15% (n = 420,000); note: % is set by controls: 0 for no effect and ±100 for the full control effect; nearly all actives have a fitted effect of over 55% in size
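Chicken DT40 Tdp1-/- cells stably complemented with human TDP1 were seeded at 400 cells/well with DMSO in place of 20 nM camptothecin. After compound pinning, cells grew at least 48 hr at 37 °C; viability read by CellTiter-Glo luminescence.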
ClpP mod = qHTS Assay for Activators of ClpP | purified B. subtilis ClpP, FRET peptide cleavage, 20 min | actives 1.9% (n = 340,000) | Potency, µM (titrated, usually from 57.5 µM), without a hit: at the highest dose activity change, negative = active | AID 651965, 2013; active = well fitted falling curve with a large enough effect; inconclusive = small, poorly fitted or top-dose-only effect; inactive = no such curve, though single readings can be large or run the other way; note: the source files actives as falling curves though it sought activators and does not explain the sign; nearly all actives have a fitted effect of over 65% in size
Target sequence (P80244 whole entry, looked up): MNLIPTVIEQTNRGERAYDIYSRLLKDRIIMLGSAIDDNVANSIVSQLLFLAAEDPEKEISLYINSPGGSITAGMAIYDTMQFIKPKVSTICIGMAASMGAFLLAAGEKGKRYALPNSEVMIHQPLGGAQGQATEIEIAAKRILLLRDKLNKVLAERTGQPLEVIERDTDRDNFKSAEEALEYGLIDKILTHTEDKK
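ClpP 10 microg/mL final, pH 8 Tris/KCl buffer with BSA, glycerol, Tween-20; compound pinned in; FRET-FV substrate; RT 20 min; Ex320/Em430; ΔFRET vs ADEP 5.8 microM, DMSO, no enzyme.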
TDP1 cell CPT = qHTS for Inhibitors of human tyrosyl-DNA phosphodiesterase 1 (TDP1): qHTS in cells in presence of CPT; chicken DT40 Tdp1-/-;hTDP1 cells + 20 nM CPT, ATP luminescence, 48 h; Potency, µM (doses to about 46.2 µM), for the others: top-dose activity change, negative = growth inhibition, most hits filed as inhibitors; actives 12% (n = 420,000); note: % is set by controls: 0 for no effect and ±100 for the full control effect; nearly all actives have a fitted effect of over 55% in size
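Cell growth measured by CellTiter-Glo luminescence after a minimum 48 h, 37 C compound exposure with 20 nM CPT in Tdp1-knockout DT40 cells stably expressing hTDP1, seeded 400/well; qHTS titration format.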
* marks the source's active call; other numbers are inactive results; ? = inconclusive; · = no result shown; ! = not active in a repeat; [ ] = dose if it differs, or a comment. Unless noted, calls come from the whole dose curve; as a rule, active = well fitted curve in the direction sought with a large enough effect; inconclusive = small, poorly fitted or top-dose-only effect, or another doubt; inactive = no such curve, though single readings can be large; an effect the other way counts as inactive or inconclusive. Potency is the fitted concentration of half-maximal effect.

SMILES	TDP1 inh	TDP1 cell noCPT	ClpP mod	TDP1 cell CPT
CCn1c(SCc2c(F)cccc2Cl)nnc1-c1ccco1	7%	18µM*	-1%	?
Cc1cc(C)c2sc(N(CCN(C)C)C(=O)CCS(=O)(=O)c3ccccc3)nc2c1	7%	18µM*	1%	23µM*
O=c1c2cc(N3CCOCC3)ccc2[nH]c(=S)n1Cc1cccc(Cl)c1	3%	?	9%	21µM*
CC(C)CNC(=O)COC(=O)c1ccc(Cl)c(S(N)(=O)=O)c1	6%	-11%	3%	-13%
Cc1oc2cc3oc(=O)c(CCC(=O)NCCCN4CCCC4=O)c(C)c3cc2c1C	·	?	-12%	15µM*
O=C1CCC(C(=O)N2CCC(CO)CC2)CN1Cc1ccc(Cl)cc1 (stereo unspecified)	6%	5%	0%	3%
CCOC(=O)N1CCN(S(=O)(=O)c2ccc(C(=O)Nc3nnc(C)o3)cc2)CC1	3%	-2%	-3%	3%
CCOc1ccc(NC(=O)Nc2cccn(Cc3ccccc3)c2=O)cc1	4%	15µM*	28µM*	?
COc1cccc(-n2c(SCC(=O)N3CCc4ccccc43)nnc2-c2c[nH]c3ccccc23)c1	1%	23µM*	-3%	16µM*
Cc1ccc2c(c1)c(=O)c1ccccc1n2CCCC(=O)Nc1c(F)cccc1F	-9%[12.3 µM]	-17%	4%	-5%
O=c1c2cc(Cl)ccc2[nH]c(=S)n1Cc1ccco1	8%	?	0%	?
CCOC1=C2CN(S(=O)(=O)c3ccc(C)cc3)[C@H](c3ccccc3)C[C@@H]2N(S(=O)(=O)c2ccc(C)cc2)[C@H](c2cccs2)C1	·	-9%	-1%	-20%
COc1ccc(C2c3c(-c4ccccc4O)n[nH]c3C(=O)N2CCc2ccc(OC)c(OC)c2)cc1 (stereo unspecified)	9%	23µM*	-3%	21µM*
Cc1ncc2c(c1CNS(=O)(=O)c1cccs1)CCN(C(=O)/C=C/c1ccc(F)cc1F)C2	·	?	·	2%[9.04 µM]
Cc1ccc(NC(=O)/C=C/c2ccco2)cc1S(=O)(=O)N1CCCCCC1	·	9.2µM*	-3%	21µM*
COc1cccc(CC(NC(C)=O)C(=O)NC2CCN(S(=O)(=O)c3ccc(NC(C)=O)cc3)CC2)c1 (stereo unspecified)	-1%	-3%	·	4%
COc1ccc(Cn2cc(F)c(=O)n(C)c2=O)cc1[N+](=O)[O-]	·	-9%	?	-1%
Cc1c(N)cc2c(c1N)C(C)(C)CC2(C)C	·	-26%	-2%	-28%
NC(=O)N/N=C/c1ccc(-c2ccc(S(=O)(=O)Nc3ncccn3)cc2)o1	·	-1%	?	3%
Cc1cc(C)cc(C(=O)N(C)[C@H](Cc2ccc(-c3ccccc3)cc2)C(=O)N[C@@H](Cc2c[nH]c3ccccc23)C(=O)O)c1	10%	-25%	·	0%
CSc1nc(SCCN(C)C)c2c3c(sc2n1)COC(C)(C)C3	7%	18µM*	·	?
Cn1c(SCC(=O)N2CCCc3ccccc32)ncc(C(=O)Nc2ccccc2)c1=O	3%	0%	-8%	-12%
COc1ccccc1C(=O)N1CCN(Cc2c[nH]c3ccccc23)CC1	·	16µM*	·	15µM*
CC(C)[C@H](NC(=O)C1CCC(CNC(=O)[C@@H]2CCCN2C(=O)OC(C)(C)C)CC1)C(=O)O (stereo partly specified)	·	4%	·	23%
CCOc1ccc(C(=O)Nc2cccc(OCc3cc(=O)n4cc(C)sc4n3)c2)cc1	9%	-17%	0%	-9%
SMILES	TDP1 inh	TDP1 cell noCPT	ClpP mod	TDP1 cell CPT
CC1=C(\C=C/C(C)=C/C=C\C(C)=C\C(=O)O)C(C)(C)CCC1	12%	12µM*!	·	15µM*!
CC(=O)NC(C)(c1ccccc1)c1nc(-c2cccc(C(F)(F)F)c2)cs1 (stereo unspecified)	·	15µM*	0%	?
N[C@@H](C(=O)N[C@@H]1C(=O)N2C(C(=O)O)=C(CSc3cn[nH]n3)CS[C@H]12)c1ccc(O)cc1	·	4%	·	9%
Cc1nn(CC(=O)NC2CCC(C)CC2)c(C)c1[N+](=O)[O-] (stereo unspecified)	1%[56.1 µM]	0%	-1%	?
CCc1ccc(NC(=O)c2ccc(F)c(S(=O)(=O)N3CCN(c4cc(C)ccc4C)CC3)c2)cc1	0%	?	-10%	?
CC(=O)c1ccc(NC(=O)c2cc(S(=O)(=O)N3CCOCC3)ccc2C)cc1	1%	?	0%	?
CC(C)c1ccc(NC(=O)COc2ccc(F)cc2C(=O)c2cnn(-c3ccccc3)c2)cc1	-3%	13µM*	-1%	?
C=CCNc1nnnc2c1sc1nc(N3CCOCC3)c3c(c12)CCCC3	-3%	13µM*	·	18%
CC(=O)N1CCC2(CC1)CC(=O)c1cc(OCC(=O)N3CCCC3)ccc1O2	1%	-6%	4%	-11%
COC(C(C)/C=C/CC(=O)OCCCc1ccccc1)C1CCCCC1 (stereo unspecified)	5%[21 µM]	·	·	·
COCCn1c(N)c(C(=O)NCC2CCCO2)c2nc3ccccc3nc21 (stereo unspecified)	2%	?	?	?
CC1(C(=O)Nc2cccnc2)Cc2c(-c3cccc(C(F)(F)F)c3)ccnc2O1 (stereo unspecified)	·	23µM*	-4%	16µM*
Clc1ccc(Oc2nc(N3CCOCC3)nc(N3CCOCC3)n2)cc1	2%	?	16%	?
CCOc1ccccc1NC(=O)c1c(NCc2ccc(OC)c(OC)c2OC)sc2c1CCC(C)C2 (stereo unspecified)	2%	18µM*	-2%	?
Cc1sc2c(c1C)c(=O)n(CCc1ccccc1)c(=O)n2Cc1cccc(F)c1	-5%	5.8µM*	-2%	?
Cc1cc2cc(C(c3nnnn3Cc3ccccc3)N3CCc4ccccc43)c(=O)[nH]c2cc1C (stereo unspecified)	-3%	?	-5%	?
COC(=O)[C@]12CCCCC=C1N(Cc1ccc(Cl)cc1Cl)C(=O)[C@H](CC(=O)N1CCCCC1)C2	·	18µM*	1%	?
CCOC(=O)C1=C[C@@H](C(=O)OCC)[C@@H]2C3=C(C(=O)C2(C)C)[C@H](c2ccccc2)[C@@H]2C(=O)N(c4ccccc4)C(=O)[C@@H]2[C@@H]3C1	17%	·	·	·
COc1ccc(C2CC(c3ccccc3)=NN2C(=O)CCC(=O)O)cc1 (stereo unspecified)	2%	-18%	·	8%
Cc1ccc(O)c(CNCCNCc2cc(C)ccc2O)c1	·	13µM*	-3%	10µM*
